We go through twelve molecules from ChEMBL document CHEMBL3433997, “St. Jude Leishmania screening dataset” (2016).

What all share (type): functional
Assay [1] has as its target Solute carrier family 2, facilitated glucose transporter member 1 (Homo sapiens) (UniProt P11166). In words: ST_JUDE_LEISH: Cytotoxicity at 2uM final concentration against transgenic Leishmania Mexicana promastigotes LmGLUT1 that are glucose transport deficient and complemented with the human glucose transporter GLUT1. Activity is measured by DNA content using SYBR green in vitro.

The target of assay [2] is Hexose transporter 1 (Plasmodium falciparum) (UniProt O97467). In words: ST_JUDE_LEISH: Cytotoxicity at 2uM final concentration against transgenic Leishmania Mexicana promastigotes LmPfHT that are glucose transport deficient and complemented with the Plasmodium falciparum hexose transporter. Activity is measured by DNA content using SYBR green in vitro.
For assay [3], the target named is Glucose transporter (Leishmania mexicana) (UniProt O61059). As to the kind of experiment: ST_JUDE_LEISH: Cytotoxicity at 2uM final concentration against transgenic Leishmania Mexicana promastigotes LmGT2 that are glucose transport deficient and complemented with the L. Mexicana glucose transporter 2. Activity is measured by DNA content using SYBR green in vitro.

Chain of Solute carrier family 2, facilitated glucose transporter member 1 (Homo sapiens) (P11166 whole entry): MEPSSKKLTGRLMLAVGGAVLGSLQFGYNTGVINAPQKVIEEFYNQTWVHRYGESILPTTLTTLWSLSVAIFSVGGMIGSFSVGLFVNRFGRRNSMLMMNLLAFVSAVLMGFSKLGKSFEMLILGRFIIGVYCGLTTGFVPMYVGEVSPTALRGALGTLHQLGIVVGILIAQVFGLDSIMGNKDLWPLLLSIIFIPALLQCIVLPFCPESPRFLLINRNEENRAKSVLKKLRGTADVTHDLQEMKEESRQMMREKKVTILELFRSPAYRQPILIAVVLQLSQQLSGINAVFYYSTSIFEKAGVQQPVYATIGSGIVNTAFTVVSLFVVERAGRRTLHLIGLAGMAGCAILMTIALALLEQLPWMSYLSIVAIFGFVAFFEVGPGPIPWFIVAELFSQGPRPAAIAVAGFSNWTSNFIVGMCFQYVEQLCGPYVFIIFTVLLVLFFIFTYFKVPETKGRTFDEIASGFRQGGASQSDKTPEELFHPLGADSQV

Consider `O=C(NCc1ccc(Cl)c(Cl)c1)c1ccc(C2CCN(Cc3ccc4[nH]cnc4c3)CC2)cc1`, for which the inhibition (as a rule, the change of the read-out against control, counted positive when it falls) was determined as 2.71% in assay [1], 1.42% in assay [2] and 0.28% in assay [3].

Turning to `O=C(Nc1cc(C(F)(F)F)ccc1-n1cncn1)C1(c2ccccc2)CC1`, the inhibition in assay [1] was -1.28%; in assay [2], -1.95%; in assay [3], 0.27%.

In the case of `O=C(Nc1ccc2c(c1)CCNCC2)Nc1ccc2ccccc2c1`, the values for the inhibition in assay [1], in assay [2] and in assay [3] were 11.1%, 8.46% and 9.36%, respectively.

With `CCNc1cc(C(=O)N[C@@H](Cc2ccccc2)[C@H](O)CNC(C)(C)CCCC(C)C)cc(N2CCCCS2(=O)=O)c1`, the inhibition in assay [1] is -0.28%; in assay [2], 0.88%; in assay [3], -0.83%.

As to `COc1c(C2CCN(CCCCNC(=O)c3cc(-c4ccc(Cl)cc4)[nH]c3C)CC2)ccc2c1CCCC2`, the inhibition in assay [1] amounted to 3.66%; in assay [2] it was 4.04%; in assay [3], 4.31%.

On to `O=C1NC(=O)C(c2cccc(NC(=O)c3ccncc3)c2)=C1c1ccccc1`, for which the inhibition in assay [1] was 1.05%; in assay [2], 1.65%; in assay [3], -4.34%.

Consider `COc1ccc(OCC(O)CN(Cc2ccccc2OC)C(=O)Nc2ccc(Br)cc2)cc1` (stereo unspecified), for which the inhibition in assay [1] is 6.41%; in assay [2] it was 4.6%; in assay [3], 1.1%.

With `CCOc1ccc(-c2nonc2NC(=O)c2ccccc2OC)cc1OCC`, the inhibition in assay [1] was 3.08%; in assay [2], 2.92%; in assay [3], 0.46%.

For the molecule `COc1ccc2nccc([C@@H](O)CN3CCC(NCc4nc5c(OCc6ccccc6)cccc5[nH]4)CC3)c2c1`, the inhibition stood at 4.97% in assay [1], 3.37% in assay [2] and 4.99% in assay [3].

Take `COc1cc(C(=O)N2CCOC(CCN3CCC(Cc4ccc(F)cc4)CC3)(c3ccc(Cl)c(Cl)c3)C2)cc(OC)c1OC` (stereo unspecified): the values for the inhibition in assay [1], in assay [2] and in assay [3] were 5.79%, 7.29% and 2.49%, respectively.

In the case of `CO/C(=C\C=C\c1cc2cc(Cl)c(Cl)cc2[nH]1)C(=O)Nc1ccc(NCCN(C)C)nc1`, the inhibition in assay [1] was determined as 6.97%; in assay [2] it was 6.98%; in assay [3], 2.42%.

As to `COc1ccc(Nc2nc(NCc3cccc(NS(C)(=O)=O)c3)cc(-c3ccc(OC)cc3)n2)cc1`, the values for the inhibition in assay [1], in assay [2] and in assay [3] were 4.4%, 5.23% and 1.09%, respectively.
